Potency data for one molecule are collected here from PubChem BioAssay AID743167 (National Center for Advancing Translational Sciences (NCATS), 2013).

Inconclusive results are not listed. Calls of active or inactive are those of the source. Calls follow the shape of the dose curve; as a rule, active = well fitted activation curve with a large enough effect; inconclusive = small, poorly fitted or top-dose-only effect; inactive = flat fitted curve, though single readings scatter.

The nature of the test: Extended Characterization of HPGD Inhibitors: PGE2 Assay in A549 Cells. The settings on record: PGE2 HTRF level, 16 h. An excerpt: The central role of HPGD is to inactivate prostaglandins such as prostaglandin E2 (PGE2) or prostaglandin D2 (PGD2). These prostaglandins are involved in a number of processes, including inflammation, differentiation, and cellular signaling, which makes HPGD an important target for pharmacological intervention. A number of prostaglandins of particular biological interest have been identified as substrates of HPGD. […] Over-production of PGE2 has been reported to promote tumor-associated neovascularization, cell proliferation, and tumor growth. […] In this orthogonal assay, we set out to measure if compounds were able to increase PGE2 production NIH Chemical Genomics Center [NCGC] NIH Molecular Libraries Probe Centers Network [MLPCN] MLPCN Grant: MH084681 Assay Submitter (PI): Structural Genomics Consortium
A549 cells, LNCaP cells or media were dispensed in 384-well plates (ProxiPlate-384 Plus, PerkinElmer, Shelton, CT) at 5,000 cells/9.9 uL/well using a CappAero384 multichannel pipette (Odense, Denmark). Separately on the plate, 10 uL of PGE2 calibration standards at a starting assay concentration of 5,000 pg/mL (1:2 dilution, 12-points, n = 1, prepared in media, Cisbio, Bedford, MA) were dispensed. Compounds (100 nL, final concentration range from 41.9 nM to 100 uM) were transferred using an ATS Acoustic Liquid Dispenser (EDC Biosystems, Fremont, CA). After being mixed using an automated liquid handler (CyBio, Jena, Germany), samples were incubated (37 deg C, 5% CO2, under a humidified atmosphere) for 16 hours. PGE2 labeled conjugates were added to each well, first 5 uL of PGE2-d2, followed by 5 uL of anti-PGE2-cryptate, centrifuged (1,500 rpm, 15 sec) and incubated (RT, protected from light) for 5 hours. Time-resolved fluorescence intensity (320 nm excitation, 615 and 665 nm emission) was measured using an Envision plate reader (PerkinElmer). Data was expressed as the ratio of 665 nm/615 nm emissions. Concentration (pg/mL) of samples were calculated from a 4-parameter logistic calibration curves of the PGE2 standards.
Background: TR-FRET usually uses a lanthanide donor and a delayed reading to cut background.
With `Cc1cccc(-n2cnc3cc(C(=O)N4CCCC(C(F)(F)F)C4)ccc32)c1` (stereo unspecified), the Potency was 1.32 µM (active).
